Assay outcomes from PubChem BioAssay.
ASM inhibitor: inhibitors of human secretory acid sphingomyelinase; placental ASM, HMU-PC fluorogenic substrate, 60 min; AID 504937; Potency, µM (top dose mostly 57.5 µM), for the others: top-dose activity change, negative = inhibition, hits mostly inhibitors; 340,000 tested, 0.006% active; P17405; note: potency is the fitted concentration of half-maximal effect
Target sequence (P17405 47-631 limits assumed): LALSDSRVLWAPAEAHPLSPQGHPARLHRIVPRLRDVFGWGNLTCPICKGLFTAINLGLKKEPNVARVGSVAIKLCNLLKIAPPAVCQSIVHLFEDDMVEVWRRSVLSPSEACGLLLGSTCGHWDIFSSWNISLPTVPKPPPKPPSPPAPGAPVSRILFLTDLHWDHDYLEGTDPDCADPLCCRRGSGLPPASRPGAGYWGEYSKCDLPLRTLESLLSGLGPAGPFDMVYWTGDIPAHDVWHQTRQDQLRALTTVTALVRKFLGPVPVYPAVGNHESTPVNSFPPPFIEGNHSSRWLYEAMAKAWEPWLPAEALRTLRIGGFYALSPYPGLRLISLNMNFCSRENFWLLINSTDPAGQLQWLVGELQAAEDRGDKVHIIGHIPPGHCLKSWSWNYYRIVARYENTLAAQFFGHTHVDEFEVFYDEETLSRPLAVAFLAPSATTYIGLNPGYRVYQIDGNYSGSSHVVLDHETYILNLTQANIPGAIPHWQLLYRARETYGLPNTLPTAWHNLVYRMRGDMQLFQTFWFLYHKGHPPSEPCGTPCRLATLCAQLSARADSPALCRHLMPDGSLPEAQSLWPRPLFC
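Steps: dispense placental human ASM, pin compound, wait 10 min at room temperature, add HMU-PC0 substrate at 9 uM final, incubate 60 min at 37 °C, add stop solution raising pH to 10, read fluorescence.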
TGFb SMAD3 inh: blocks TGF-b signaling; HepG2 CAGA-GFP TGF-b/SMAD3 reporter, GFP fluorescence, 18 h; TGF-beta stimulated, 500 pg/mL final; Potency, µM (top dose mostly 46.1 µM), for inactives: at the top dose activity, negative = inhibition, hits mostly inhibitors; 410,000 tested, 1.2% active; note: potency is the fitted concentration of half-maximal effect; % is set by controls: 0 for no effect and ±100 for the full control effect; nearly all actives have a fitted effect of over 65% in size
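HEPG2 CAGA-GFP cells (1000/well, DMEM with 1% FBS) were pre-incubated 2 h at 37 degrees C, given compound by pin tool, then stimulated with TGF-beta at 500 pg/mL final for 18 h before per-cell GFP fluorescence imaging.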
IL-1B inflam inh: blocks inflammasome-driven IL-1 beta release. activity change, % at 57.5 µM. THP-1 LPS/ATP IL-1B secretion, AlphaLISA, 16 h; hits give low values. 360,000 tested, 4.7% active; in the data active = activity change below about -50%; inconclusive = mostly about -30% to -49%; note: % is set by controls: 0 for no effect and ±100 for the full control effect
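THP-1 cells pretreated 1 hr with compounds (up to 57.5 uM final), then stimulated with LPS (250 ng/mL final) plus ATP (1.25 mM final); secreted IL-1B measured by AlphaLISA after 16 hr, decreased signal indicating inhibition.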
HepG2 tox-1: kills HepG2 cells in TGF-b inhibitor counter-screen | HepG2 CAGA-GFP viability, ATP luminescence, 18 h | Potency, µM (highest dose often 46.1 µM), for the others: at the top dose activity change, negative = cytotoxicity, hits mostly cytotoxic | 410,000 tested, 0.76% active | AID 588856; note: potency is the fitted concentration of half-maximal effect
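HepG2 CAGA-GFP cells (1000/well, DMEM with 1% FBS) received compound, then TGF-beta at 500 pg/mL final, and were incubated 18 hours at 37 degrees C. Viability was read by CellTiter-Glo luminescence. Media-only wells were set as complete cell-killing and DMSO as no toxicity.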
DT40 TDP1 no CPT: qHTS for Inhibitors of human tyrosyl-DNA phosphodiesterase 1 (TDP1): qHTS in cells in absence of CPT | DT40 Tdp1-/- hTDP1 cells, no CPT, ATP luminescence, 48 h | Potency, µM (titrated, usually from 46.2 µM), for inactives: at the top dose activity change, negative = growth inhibition, most hits filed as inhibitors | 420,000 tested, 15% active; note: potency is the fitted concentration of half-maximal effect; % is set by controls: 0 for no effect and ±100 for the full control effect; nearly all actives have a fitted effect of over 55% in size
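Cells were dispensed at 400 per well, compounds added by pin tool, plates incubated ≥48 hr at 37 °C, then CellTiter-Glo added for 30 min at room temperature before luminescence reading. Line: DT40 Tdp1-/- complemented with hTDP1; camptothecin omitted.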
DT40 TDP1 CPT: growth inhibition of DT40 Tdp1-/-;hTDP1 cells with camptothecin (screen for TDP1 inhibitors); chicken DT40 Tdp1-/-;hTDP1 cells + 20 nM CPT, ATP luminescence, 48 h; Potency, µM (titrated, usually from 46.2 µM), inactives show top-dose activity change, negative = growth inhibition, usual class: inhibitors; 420,000 tested, 12% active; note: potency is the fitted concentration of half-maximal effect; % is set by controls: 0 for no effect and ±100 for the full control effect; nearly all actives have a fitted effect of over 55% in size
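Chicken DT40 Tdp1-/- cells complemented with human TDP1, 400 cells/well, exposed to compounds plus 20 nM camptothecin for at least 48 h at 37 C; viability read as ATP content by CellTiter-Glo luminescence.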
TGFb confirm: confirmation of TGF-b signaling inhibitors in HepG2 reporter cells; shares compounds with TGFb SMAD3 inh; HepG2 CAGA-GFP TGF-b reporter, GFP fluorescence, 18 h; cells stimulated with TGF-beta, 500 pg/mL; Potency, µM (doses to about 46.1 µM), without a hit: top-dose activity, negative = inhibition, hits mostly inhibitors; 1,600 tested, 63% active; AID 720534; note: potency is the fitted concentration of half-maximal effect; % is set by controls: 0 for no effect and ±100 for the full control effect; nearly all actives have a fitted effect of over 65% in size
HepG2 tox-2: HepG2 cytotoxicity, TGF-b inhibitor counterscreen. shares compounds with TGFb SMAD3 inh. HepG2 CAGA-GFP viability, ATP luminescence, 18 h; cells stimulated with TGF-beta, 500 pg/mL. Potency, µM (highest dose often 46.1 µM), without a hit: at the top dose activity, negative = cytotoxicity, hits mostly inhibitors. 1,600 tested, 27% active. AID 720535; note: potency is the fitted concentration of half-maximal effect; % is set by controls: 0 for no effect and ±100 for the full control effect; nearly all actives have a fitted effect of over 70% in size
CCL64 TGFb inh: blocks TGF-b signaling in CCL64 reporter cells | AID 720536 | CCL64 CAGA-GFP reporter, TGF-b stimulated, GFP fluorescence, 18 h | shares compounds with TGFb SMAD3 inh | 1,600 tested, 41% active | Potency, µM (titrated, usually from 46.1 µM), for inactives: at the highest dose activity, negative = inhibition, actives largely listed as inhibitors; note: potency is the fitted concentration of half-maximal effect; nearly all actives have a fitted effect of over 65% in size
COP TGFb inh: blocks TGF-b signaling in HepG2 COP reporter; shares compounds with TGFb SMAD3 inh; HepG2 COP-GFP TGF-b reporter, GFP fluorescence, 18 h; cells stimulated by added recombinant TGF-beta; Potency, µM (series often up to 46.1 µM), without a hit: top-dose activity, negative = inhibition, actives largely listed as inhibitors; 1,600 tested, 3% active; AID 720537; note: potency is the fitted concentration of half-maximal effect; nearly all actives have a fitted effect of over 70% in size
An asterisk follows results filed as active. Sampled rows, rich in hits. Any-hit rate of the full collection: about 19%. Unless noted, calls come from the whole dose curve; as a rule, active = well fitted curve in the direction sought with a large enough effect; inconclusive = small, poorly fitted or top-dose-only effect, or another doubt; inactive = no such curve, though single readings can be large; an effect the other way counts as inactive or inconclusive.

Cc1ccc(S(=O)(=O)NCCS(=O)(=O)N2CCN(c3ccccc3)CC2)cc1 was read as ASM inhibitor -2.3%, TGFb SMAD3 inh -26.7%, IL-1B inflam inh 10.9, HepG2 tox-1 -1.8%, DT40 TDP1 no CPT inconclusive and DT40 TDP1 CPT -21.9%.
`CCOc1ccc(CCN2C(=S)N([C@@H](CC(C)C)CN3CCCC3CN3C(=S)NC[C@@H]3Cc3ccc(O)cc3)C[C@@H]2CC(C)C)cc1` (stereo partly drawn) gave ASM inhibitor -19.0%, TGFb SMAD3 inh 4.47µM*, IL-1B inflam inh inconclusive, HepG2 tox-1 -3.8%, DT40 TDP1 no CPT 16.4µM*, DT40 TDP1 CPT inconclusive, TGFb confirm 11.6µM*, HepG2 tox-2 -16.8%, CCL64 TGFb inh inconclusive and COP TGFb inh 3.4%.
For CN(C)S(=O)(=O)c1ccc(Cl)c(NC(=O)CN2CCC(Cc3ccccc3)CC2)c1 the results were ASM inhibitor -2.5%, TGFb SMAD3 inh inconclusive, IL-1B inflam inh 1.9, HepG2 tox-1 -0.8%, DT40 TDP1 no CPT inconclusive, DT40 TDP1 CPT inconclusive, TGFb confirm 13µM*, HepG2 tox-2 inconclusive, CCL64 TGFb inh inconclusive and COP TGFb inh 17.3%.
CC(C)(C)OC(=O)N1CCC(c2c(C(=O)NCCN3CCc4ccccc4C3)cnn2-c2ccc(F)cc2)CC1 was read as TGFb SMAD3 inh inconclusive, HepG2 tox-1 -55.9%, DT40 TDP1 no CPT inconclusive and DT40 TDP1 CPT inconclusive.
CC(C)C[C@H]1CNC(=S)N1CC1CCCN1C[C@H](Cc1ccccc1)N1C[C@H](Cc2ccc(O)cc2)N(CC2CCCCCC2)C1=S (stereo partly drawn) was read as ASM inhibitor inconclusive, TGFb SMAD3 inh 6.31µM*, IL-1B inflam inh -67.4*, HepG2 tox-1 -26.3%, DT40 TDP1 no CPT inconclusive, DT40 TDP1 CPT inconclusive, TGFb confirm 14.6µM*, HepG2 tox-2 inconclusive, CCL64 TGFb inh 5.8µM* and COP TGFb inh 30.8%.
For FC(F)(F)c1cccc(-c2nc3nc(Cl)c(Cl)nc3[nH]2)c1 the results were ASM inhibitor 215.2%, TGFb SMAD3 inh 2.24µM*, IL-1B inflam inh -17.9, HepG2 tox-1 -33.0%, DT40 TDP1 no CPT 2.06µM*, DT40 TDP1 CPT 7.31µM*, TGFb confirm 6.51µM*, HepG2 tox-2 6.51µM*, CCL64 TGFb inh 5.17µM* and COP TGFb inh 63.9%.
`O=[N+]([O-])c1cccc(S(=O)(=O)Nc2nc3ccccc3nc2Nc2cccc(S(=O)(=O)N3CCCCC3)c2)c1` gave ASM inhibitor -0.6%, TGFb SMAD3 inh 4.47µM*, IL-1B inflam inh -20.6, HepG2 tox-1 -31.6%, DT40 TDP1 no CPT inconclusive, DT40 TDP1 CPT inconclusive, TGFb confirm 3.26µM*, HepG2 tox-2 6.51µM*, CCL64 TGFb inh 2.91µM* and COP TGFb inh 0.9%.
O=C(NCCC1CCCCN1S(=O)(=O)c1ccccc1)C(=O)NCc1ccccc1 (stereo not drawn) was read as ASM inhibitor 2.6%, TGFb SMAD3 inh 2.3%, IL-1B inflam inh -0.5, HepG2 tox-1 -10.3%, DT40 TDP1 no CPT inconclusive and DT40 TDP1 CPT inconclusive.
For O=C(Nn1c(C2CCC2)nc2ccccc2c1=O)c1cccs1 the results were ASM inhibitor 0.0%, TGFb SMAD3 inh -9.1%, IL-1B inflam inh 1.2, HepG2 tox-1 3.1%, DT40 TDP1 no CPT -9.5% and DT40 TDP1 CPT -8.2%.
`CCCCN(C(=O)COC(=O)c1ccccc1)c1c(N)n(CCC)c(=O)[nH]c1=O` gave ASM inhibitor -1.7%, TGFb SMAD3 inh 0.0%, IL-1B inflam inh -14.5, HepG2 tox-1 -4.4%, DT40 TDP1 no CPT 7.4% and DT40 TDP1 CPT -21.7%.
For NC(=O)N=Nc1c(O)[nH]c2ccc([N+](=O)[O-])cc12 the results were ASM inhibitor -1.6%, TGFb SMAD3 inh -6.8%, IL-1B inflam inh 33.4, HepG2 tox-1 0.3%, DT40 TDP1 no CPT 9.9% and DT40 TDP1 CPT 4.2%.
`CCOC(=O)C1CCCN(S(=O)(=O)c2ccc(NC(C)=O)cc2)C1` (stereo not drawn) gave ASM inhibitor 4.6%, TGFb SMAD3 inh -5.5%, IL-1B inflam inh -10.8, HepG2 tox-1 -7.9%, DT40 TDP1 no CPT -49.9% and DT40 TDP1 CPT -34.9%.
For O=C(O)c1ccc(NC2=C/C(=N/S(=O)(=O)c3ccccc3)c3ccccc3C2=O)cc1 the results were ASM inhibitor -1.2%, TGFb SMAD3 inh 5.62µM*, IL-1B inflam inh -97.5*, HepG2 tox-1 3.98µM*, DT40 TDP1 no CPT 3.66µM*, DT40 TDP1 CPT 2.59µM*, TGFb confirm 6.51µM*, HepG2 tox-2 18.4µM*, CCL64 TGFb inh 11.6µM* and COP TGFb inh inconclusive.
COc1ccc2nc(Nc3nc(CSc4nc5ccccc5[nH]4)cc(=O)[nH]3)nc(C)c2c1 was read as ASM inhibitor -3.9%, TGFb SMAD3 inh 2.82µM*, IL-1B inflam inh -95.1*, HepG2 tox-1 4.2%, DT40 TDP1 no CPT 4.11µM*, DT40 TDP1 CPT 4.61µM*, TGFb confirm 8.2µM*, HepG2 tox-2 inconclusive, CCL64 TGFb inh 18.4µM* and COP TGFb inh 26.3%.
